Source: PubChem BioAssay (Tox21)
Records with an inconclusive call do not appear. The source made the active and inactive calls. Calls follow the shape of the dose curve; as a rule, active = well fitted cell-killing curve with a large enough effect in the repeat runs (not every such curve was filed as active); inconclusive = weak or mixed curves, or effect the other way; inactive = no such curve, though single readings can be large or run the other way.

assay: qHTS assay to identify small molecule antagonists of the farnesoid-X-receptor (FXR) signaling pathway - cell viability counter screen (AID 743221); settings: FXR-bla HEK293T viability, CellTiter-Glo luminescence, 16 h; series mostly up to 62.6 µM; also: nearly all actives have a fitted effect of over 50% in size
Text: National Center for Advancing Translational Sciences [NCATS]
NIH Chemical Genomics Center [NCGC]
U.S. Environmental Protection Agency [EPA]
National Institutes of Environmental Health Sciences [NIEHS]
National Toxicology Program [NTP]
U.S. Food and Drug Administration [FDA]
The farnesoid-X-receptor (FXR), a nuclear hormone receptor, is highly expressed in liver, intestine, kidney and adrenal cortex. Natural ligands of FXR are the bile acids (Cholic acid, Chenodeoxy cholic acid etc). FXR is an important regulator of diverse metabolic pathways, including the bile acid homeostasis, lipid and glucose metabolisms. FXR regulates the expression of target genes by binding either as a monomer or as a heterodimer with the retinoid X receptor (RXR). Numerous studies have reported that FXR exerts protective function during cholestasis, diabetes, liver regeneration, and cancer. To identify compounds that inhibit FXR signaling, GeneBLAzer FXR-UAS-bla HEK 293T cell line (Invitrogen, Carlsbad, CA) containing a beta-lactamase reporter gene under the control of a UAS response element was used to screen the Tox21 10K compound library. The cytotoxicity of the Tox21 compound library against the FXR-bla cell line was tested in parallel by measuring the cell viability using CellTiter-Glo assay in the same wells.
Tox21 Assay Protocol Summary:
FXR-bla cells were dispensed at 5000 cells/5uL/well in 1536-well black wall/clear bottom plates using a Multidrop Combi (Thermo Fisher Scientific, Waltham, MA) dispenser. After the assay plates were incubated at 37 C and 5% CO2 for 5 h, 23 nL of compounds dissolved in DMSO, positive controls or DMSO only was transferred to the assay plate by a Pintool station (Kalypsys, San Diego, CA), followed by addition of 1 uL Chenodeoxycholic acid (50 uM, final concentration in the wells). The assay plates were incubated at 37C for 16 h. After 1 uL of LiveBLAzerTM B/G FRET substrate was added using a Bioraptr Flying Reagent Dispenser (FRD) workstation (Beckman Coulter, Indianapolis, IN), the plates were incubated at room temperature for 2 h, and fluorescence intensity was measured by an Envision plate reader (PerkinElmer, Shelton, CT). For cell viability readout that measures cytotoxicity, 4uL/well of CellTiter-Glo reagent was added into the assay plates using a Bioraptr FRD. After 30 min incubation at room temperature, the luminescence intensity in the plates was measured using a ViewLux plate reader (PerkinElmer).

SMILES | outcome
CCN(O)CC | inactive
CC(C)C1=CC2=CC[C@@H]3[C@](C)(CCC[C@@]3(C)C(=O)O)[C@H]2CC1 | inactive
Cn1cnc2c(F)c(Nc3ccc(Br)cc3Cl)c(C(=O)NOCCO)cc21 | inactive
CCCOCCC | inactive
OC[C@H]1O[C@@H](O[C@H]2[C@H](O)[C@@H](O)[C@H](O)O[C@@H]2CO)[C@H](O)[C@@H](O)[C@H]1O | inactive
Nc1ccc(Oc2ccc(N)c(N)c2)cc1 | inactive
CC1(C)C(=O)N(Cl)C(=O)N1Br | inactive
O=C(O[C@@H](C(=O)O)[C@@H](OC(=O)c1ccccc1)C(=O)O)c1ccccc1 | inactive
CN(CC1(C)CCCO1)S(=O)(=O)c1ccc(Cl)c(S(N)(=O)=O)c1 (stereo not given) | inactive
O=C1CCCCCCCCCCC(=O)OCCO1 | inactive
CCCCCOc1ccc(C2SC(=O)NC2=O)cc1OCC (stereo not given) | inactive
Nc1ccc2ccccc2c1S(=O)(=O)O | inactive
CCCCNc1ccc(C(=O)OCCN(CC)CC)cc1 | inactive
CC1CN(c2ccccc2)NC1=O (stereo not given) | inactive
CC1=NN(c2cc(Cl)c(S(=O)(=O)O)cc2Cl)C(=O)C1N=Nc1ccc(S(=O)(=O)O)cc1 (stereo not given) | inactive
CN1CCN(N)CC1 | inactive
c1ccc(CN(CC2=NCCN2)c2ccccc2)cc1 | inactive
OCCN(CCO)CCN(CCO)CCO | inactive
CC1=CC(=O)CC(C)(C)C1=O | inactive
COc1ccccc1OCC(O)COC(N)=O (stereo not given) | inactive

SMILES | outcome
CN1[C@@H]2CC[C@H]1CC(OC(=O)c1c[nH]c3ccccc13)C2 (stereo not given in full) | inactive
O=C(Cl)c1cccc([N+](=O)[O-])c1 | inactive
CCCC1CCC(=O)O1 (stereo not given) | inactive
COc1nc(C)nc(NC(=O)NS(=O)(=O)c2ccccc2OCCCl)n1 | inactive
O=[N+]([O-])c1nccn1CO[C@@H](CO)[C@H](O)CO | inactive
C1CCOC1 | inactive
C=CC1CO1 (stereo not given) | inactive
CCNCCO | inactive
Cc1cccc(C)c1NC(=O)CN1CCCCCC1 | inactive
NC/C=C/C(=O)O | inactive
CCc1cc2cc(OC)c(OC)cc2c(Cc2ccccc2)n1 | inactive
C=O | inactive
CCN(CC)C(=O)N(CC)CC | inactive
CC(=O)Oc1cc(C(C)C)c(OCCN(C)C)cc1C | inactive
CC(C)(CO)[C@@H](O)C(=O)NCCC(=O)O | inactive
CCOC(=O)[C@H](CCc1ccccc1)N[C@@H](C)C(=O)N1Cc2cc(OC)c(OC)cc2C[C@H]1C(=O)O | inactive
CCCCCCCCCC/C=C/C#N | inactive
CC(=O)Nc1ccc(C)c(Cl)c1 | inactive
CCCC(CCC)(C(=O)OCC)C(=O)OCC | inactive
O=C(O)C(=O)Cc1c[nH]c2ccccc12 | inactive
